# Experimental data reported in PubChem BioAssay (NCATS).
# Values joined by “and” are separate entries in the source; they are usually repeats but may differ in a detail not shown here. Identical values can stand only once. Records with an inconclusive call do not appear. Active and inactive are the calls of the source. Unless noted, the call rests on the fitted dose curve; in most records, active means well fitted curve in the direction sought with a large enough effect; inconclusive means small, poorly fitted or top-dose-only effect, or another doubt; inactive means no such curve, though single readings can be large; an effect the other way counts as inactive or inconclusive.
# How the values were obtained:
# [1] = molecular target: Tyrosine-protein kinase Yes (Homo sapiens) (UniProt P07947); experiment: qHTS for small molecule inhibitors of Yes1 kinase: Primary Screen (AID 686947); conditions: Yes1 kinase biochemical qHTS inhibition; series mostly up to 76.9 µM; further: nearly all actives have a fitted effect of over 60% in size; further: potency means the concentration at half of the fitted maximal effect
# Sequence of Tyrosine-protein kinase Yes (Homo sapiens) (P07947 whole entry, looked up): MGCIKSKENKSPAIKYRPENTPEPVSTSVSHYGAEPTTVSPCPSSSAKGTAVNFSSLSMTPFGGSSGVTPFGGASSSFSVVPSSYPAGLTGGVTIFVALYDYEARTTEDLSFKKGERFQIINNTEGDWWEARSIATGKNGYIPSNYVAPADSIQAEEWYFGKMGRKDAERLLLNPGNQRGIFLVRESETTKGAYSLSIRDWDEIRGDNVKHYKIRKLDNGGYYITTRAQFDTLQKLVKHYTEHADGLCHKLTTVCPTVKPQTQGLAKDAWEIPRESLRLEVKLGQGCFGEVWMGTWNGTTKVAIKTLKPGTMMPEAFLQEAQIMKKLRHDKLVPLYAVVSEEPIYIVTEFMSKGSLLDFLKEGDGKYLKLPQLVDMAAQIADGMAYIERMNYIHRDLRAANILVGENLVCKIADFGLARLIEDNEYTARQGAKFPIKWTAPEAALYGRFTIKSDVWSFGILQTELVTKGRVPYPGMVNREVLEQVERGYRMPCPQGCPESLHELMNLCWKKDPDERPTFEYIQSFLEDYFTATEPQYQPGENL
# How it was run: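 ADP-Glo luminescence readout; final 4 nM Yes1, 0.1 mM ATP, 0.3 mg/mL poly(E4Y), Tris pH 7.5, MgCl2, DTT, Brij-35. 20 min compound preincubation, 60 min reaction at RT. Normalized to DMSO wells with and without enzyme.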
# [2] = qHTS for small molecule inhibitors of Yes1 kinase: Counter Assay (AID 686950); conditions: series mostly up to 76.9 µM;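 further: no kinase present so only ADP-Glo detection of a fixed ADP amount is tested; luminescence from ADP-Glo reporting ADP in a fixed ATP and ADP mixture; 0% = DMSO wells with ATP plus ADP and -100% = ATP-only wells without ADP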
# How it was run: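 Luminescence read-out from ADP-Glo quantifies a fixed ADP amount (0.02 mM ADP with 0.08 mM ATP) after 60 min at room temperature; signal is normalized between DMSO wells with ATP/ADP and with 0.1 mM ATP alone.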
# [3] = qHTS profiling for inhibitors of Plasmodium falciparum (3D7) proliferation (AID 743322; call rule not given here;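 further: infected erythrocytes exposed to compound for 72 h before lysis; 100% = DMSO vehicle wells and 0% = 0.29 µM artemisinin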); conditions: P. falciparum 3D7 proliferation; at 28.7 µM (top of the series)
# How it was run: (§1)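 Erythrocytes infected with P. falciparum (0.3% parasitemia, 2.5% hematocrit) incubated with compounds 72 h at 37 C, 5% CO2. Lysis with saponin/Triton buffer containing SYBR Green I, overnight at room temperature in the dark; DNA fluorescence (485/535 nm) normalised to 0.29 uM artemisinin and DMSO.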
# [4] = qHTS profiling for inhibitors of Plasmodium falciparum (DD2) proliferation (AID 743323; call rule not given here); conditions: lower = more inhibition; at 28.7 µM (top of the series)
# How it was run: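 Parasite DNA quantified by SYBR Green fluorescence (ex 485, em 535 nm) after saponin/Triton lysis and overnight dark incubation. Cultures: 0.3% parasitemia, 2.5% hematocrit, 72 h, 37 C; data scaled between DMSO and 0.29 uM artemisinin.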
# [5] = qHTS profiling for inhibitors of Plasmodium falciparum (HB3) proliferation (AID 743324); conditions: Plasmodium falciparum HB3 blood-stage proliferation; at 28.7 µM (top of the series);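 further: 100% = DMSO vehicle wells and 0% = artemisinin-treated control wells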
# How it was run: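 P. falciparum HB3 grown in erythrocytes (0.3% parasitemia, 2.5% hematocrit final) with compound for 72 h at 37 C, 5% CO2. Parasite DNA detected by SYBR Green after saponin/triton lysis overnight; normalized to 0.29 uM artemisinin and DMSO.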
# [6] = qHTS profiling of the MIPE4 collection as inhibitors of Plasmodium falciparum (3D7) proliferation (AID 743344; call rule not given here;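 further: scaled between DMSO vehicle wells and 0.29 µM artemisinin as full inhibition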); conditions: P. falciparum 3D7 in erythrocytes, SYBR Green DNA fluorescence, 72 h; at 28.5 µM (top of the series) unless noted
# How it was run: as §1
# [7] = qHTS profiling of the MIPE4 collection as inhibitors of Plasmodium falciparum (DD2) proliferation (AID 743345; call rule not given here); conditions: P. falciparum Dd2 in erythrocytes, SYBR Green DNA, 72 h; at 28.5 µM (top of the series) unless noted
# How it was run: as §1
# [8] = molecular target: Arylsulfatase A (Homo sapiens) (UniProt P15289); experiment: qHTS screen for enhancers of Arylsulfatase A (ASA1): LOPAC Validation Assay (AID 720538); conditions: ASA enzyme activity, LOPAC qHTS enhancer assay; series mostly up to 57.5 µM
# Sequence of Arylsulfatase A (Homo sapiens) (P15289 whole entry, looked up): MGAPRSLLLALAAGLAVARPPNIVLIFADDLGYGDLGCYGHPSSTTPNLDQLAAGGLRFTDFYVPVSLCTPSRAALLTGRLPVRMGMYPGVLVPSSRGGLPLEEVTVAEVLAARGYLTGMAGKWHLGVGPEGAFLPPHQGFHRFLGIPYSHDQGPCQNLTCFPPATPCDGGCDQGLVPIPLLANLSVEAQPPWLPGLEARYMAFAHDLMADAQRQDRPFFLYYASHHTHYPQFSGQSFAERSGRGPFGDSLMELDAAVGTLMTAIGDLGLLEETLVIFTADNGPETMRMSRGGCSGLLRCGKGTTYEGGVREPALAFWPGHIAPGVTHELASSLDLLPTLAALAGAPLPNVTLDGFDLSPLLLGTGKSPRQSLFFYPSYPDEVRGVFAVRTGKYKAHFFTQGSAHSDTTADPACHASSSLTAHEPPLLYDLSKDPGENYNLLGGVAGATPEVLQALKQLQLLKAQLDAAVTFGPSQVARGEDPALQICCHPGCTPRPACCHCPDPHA
# How it was run: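 Read-out: fluorescence at Ex=525/Em=598 nm after 1N NaOH final stop. Patient fibroblasts carrying ASA-I179S had 48h compound exposure, then 14h room-temperature pNCS hydrolysis (0.5mM final) in lysis buffer. Signal increase = enhanced activity.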
# [9] = qHTS for compounds that reverse cellular toxicity of Amyloid beta (A-beta) peptide in yeast: LOPAC Validation Assay (AID 720559); conditions: yeast expressing A-beta; series mostly up to 46.1 µM;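 further: plate controls were DMSO for no effect and equimolar ferric chloride plus clioquinol rescue for full effect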
# How it was run: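 OD600 growth readout after 48 hr at 30 C; A-beta-toxic yeast plus pinned compounds in medium. Normalization: DMSO = negative, equimolar FeCl3 + clioquinol = positive.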
# [10] = qHTS for Activators of Parkin Expression: LOPAC Validation Assay (NLuc Reporter) (AID 720572;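 further: 0% = DMSO and 100% = positive control compound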); conditions: Parkin promoter NanoLuc reporter cells, luminescence; series mostly up to 46.1 µM
# How it was run: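 Parkin promoter-driven FLuc/NLuc neuronal reporter cells; 24 h plating, 7-pt dose response, 24 h at 37 C/5% CO2; FLuc then NanoLuc reagent, 10 min each, luminescence; DMSO/positive control normalized.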
# [11] = qHTS for Activators of Parkin Expression: LOPAC Validation Assay (FLuc Reporter) (AID 720573;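 further: 0% = DMSO and 100% = positive control compounds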); conditions: Cell line, PRKN promoter firefly luciferase reporter; series mostly up to 46.1 µM
# How it was run: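 FLuc luminescence read-out from a neuronal line expressing a Parkin-promoter-driven coincidence reporter. Cells treated 24 h at 37 C, 5% CO2 with compounds at 7 concentrations; signal increase normalized to DMSO and positive control.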
# [12] = molecular target: Hexokinase-4 (Homo sapiens) + Glucokinase regulatory protein (Homo sapiens) (UniProt P35557+Q14397); experiment: qHTS assay for inhibitors of recombinant human GCK-GKRP interaction: Diaphorase-coupled assay (AID 743205); conditions: G6PDH/diaphorase resorufin fluorescence; series mostly up to 57.5 µM
# Sequence of Hexokinase-4 (Homo sapiens) + Glucokinase regulatory protein (Homo sapiens) (P35557 whole entry, looked up): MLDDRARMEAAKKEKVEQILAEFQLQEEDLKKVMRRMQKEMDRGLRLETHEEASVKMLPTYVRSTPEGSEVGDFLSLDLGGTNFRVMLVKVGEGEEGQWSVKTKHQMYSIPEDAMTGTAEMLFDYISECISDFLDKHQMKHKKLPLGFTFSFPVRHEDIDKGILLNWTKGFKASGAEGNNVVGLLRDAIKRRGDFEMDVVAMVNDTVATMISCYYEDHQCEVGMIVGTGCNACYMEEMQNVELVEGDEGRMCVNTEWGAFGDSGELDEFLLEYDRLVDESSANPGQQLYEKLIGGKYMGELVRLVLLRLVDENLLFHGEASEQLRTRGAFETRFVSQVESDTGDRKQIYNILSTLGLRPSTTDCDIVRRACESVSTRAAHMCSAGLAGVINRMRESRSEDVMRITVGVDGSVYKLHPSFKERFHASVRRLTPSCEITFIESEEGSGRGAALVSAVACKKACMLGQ
# Sequence of Hexokinase-4 (Homo sapiens) + Glucokinase regulatory protein (Homo sapiens) (Q14397 whole entry, looked up): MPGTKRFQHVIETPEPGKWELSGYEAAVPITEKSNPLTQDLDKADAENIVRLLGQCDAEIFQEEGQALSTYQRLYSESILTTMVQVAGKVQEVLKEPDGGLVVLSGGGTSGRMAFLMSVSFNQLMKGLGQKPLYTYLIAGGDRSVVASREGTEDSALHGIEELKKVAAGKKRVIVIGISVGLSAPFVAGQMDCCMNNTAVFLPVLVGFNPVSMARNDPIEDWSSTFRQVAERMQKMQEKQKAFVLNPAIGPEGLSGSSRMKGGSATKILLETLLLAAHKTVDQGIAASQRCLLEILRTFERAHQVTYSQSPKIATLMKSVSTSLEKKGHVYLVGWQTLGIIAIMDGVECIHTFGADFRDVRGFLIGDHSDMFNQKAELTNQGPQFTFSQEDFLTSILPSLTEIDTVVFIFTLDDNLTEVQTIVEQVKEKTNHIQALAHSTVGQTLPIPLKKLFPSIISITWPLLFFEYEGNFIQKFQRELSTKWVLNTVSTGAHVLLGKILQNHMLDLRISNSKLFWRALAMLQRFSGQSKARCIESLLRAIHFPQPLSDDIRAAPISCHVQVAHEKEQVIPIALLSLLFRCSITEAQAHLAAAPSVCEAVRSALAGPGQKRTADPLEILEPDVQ
# How it was run: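 Resorufin fluorescence (525/590 nm), read each minute over 30 min, reports GCK activity coupled via G6PDH and diaphorase. Reaction: 10 nM GST-GCK, 10 nM FLAG-GKRP, 5 mM glucose, 0.4 mM ATP, 0.15 mM NADP+, 0.1 mM resazurin.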
# [13] = qHTS Assay for Identifying Gametocytocidal Compounds (AID 743244); further: potency means the concentration at half of the fitted maximal effect;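 on max response: on the % scale 0 is the no-effect control and ±100 the full control effect; actives lower the fluorescent signal which means gametocytes are killed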; conditions: P. falciparum 3D7 stage III-V gametocytes, alamarBlue, 72 h; max response: stronger effect = lower value
# How it was run: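 Compounds are pinned into medium, gametocytes (stage III–V, 3D7, 20,000 cells/well) added, and plates held 72 h at 37 °C in 5% CO2. AlamarBlue follows for 24 h before fluorescence reading.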
smiles,measurement,setting,value
CO[C@H]1C[C@@H]2CC[C@@H](C)[C@@](O)(O2)C(=O)C(=O)N2CCCC[C@@H]2C(=O)O[C@H]([C@H](C)C[C@@H]2CC[C@H](OCCO)[C@H](OC)C2)CC(=O)[C@H](C)C=C(C)[C@@H](O)[C@@H](OC)C(=O)[C@H](C)C[C@H](C)C=CC=CC=C1C,Potency,[1],inactive
same,outcome,[2],inactive
same,remaining parasite growth % (stronger effect = lower value),[3],-1.41%
same,"activity, percent of control",[4],-0.639%
same,"remaining proliferation (% of control), lower = more inhibition",[5],-1.24%
same,"parasite growth, % of DMSO control",[6],4.95%
same,"parasite growth remaining, % of DMSO control (lower = more inhibition)",[7],7.69%
O=C1NCC2(CCN(CCc3ccccc3)CC2)O1,outcome,[8],inactive
same,outcome,[9],inactive
same,Potency,[10],inactive
same,Potency,[11],inactive
same,outcome,[12],inactive
same,max response,[13],1.69% (inactive) and 18.3% (inactive)
CCN(CC)C(=O)c1ccc(O)c(OC)c1,outcome,[8],inactive; inhibitor; fitted 6.012 uM
same,outcome,[9],inactive
same,Potency,[10],inactive
same,Potency,[11],inactive
same,outcome,[12],inactive
same,max response,[13],14.2% (inactive) and 0.626% (inactive) and 4.97% (inactive)
O=C(NCCN1CCOCC1)c1ccc(Cl)cc1,outcome,[8],inactive
same,outcome,[9],inactive
same,Potency,[10],inactive
same,Potency,[11],inactive
same,outcome,[12],inactive
same,max response,[13],-4.13% (inactive) and 9.69% (inactive) and 29.4% (inactive)
CS(=O)c1ccc(-c2nc(-c3ccc(F)cc3)c(-c3ccncc3)[nH]2)cc1 (stereo unspecified),outcome,[2],inactive
same,max response,[13],1.2% (inactive)
same,"remaining proliferation (% of control), lower = more inhibition",[5],20.3%
same,"parasite growth, % of DMSO control",[6],19.5% [at 57.5 µM]
same,"parasite growth remaining, % of DMSO control (lower = more inhibition)",[7],26.4% [at 57.5 µM]
NC(N)=Nc1nc(CSCC/C(N)=N/S(N)(=O)=O)cs1,outcome,[8],inactive
same,outcome,[9],inactive
same,Potency,[10],inactive
same,Potency,[11],inactive
same,outcome,[12],inactive
same,max response,[13],5.05% (inactive) and 9.64% (inactive)
O=c1cc(N2CCOCC2)oc2c(-c3cccc4c3sc3ccccc34)cccc12,Potency,[1],inactive
same,outcome,[2],inactive
same,max response,[13],-22.3% (inactive)
same,remaining parasite growth % (stronger effect = lower value),[3],3.79%
same,"activity, percent of control",[4],10.6%
same,"remaining proliferation (% of control), lower = more inhibition",[5],5.89%
same,"parasite growth remaining, % of DMSO control (lower = more inhibition)",[7],28.4%
CC(C)(C)c1ccc(C(O)CCCN2CCC(C(O)(c3ccccc3)c3ccccc3)CC2)cc1 (stereo unspecified),outcome,[8],inactive
same,outcome,[9],inactive
same,Potency,[10],inactive
same,Potency,[11],inactive
c1ccc2c(-c3cnn4cc(-c5ccc(N6CCNCC6)cc5)cnc34)ccnc2c1,Potency,[1],0.137 µM (active)
same,outcome,[2],inactive
same,Potency,[13],3.72 µM (active)
same,remaining parasite growth % (stronger effect = lower value),[3],-1.65%
same,"activity, percent of control",[4],-0.291%
same,"parasite growth, % of DMSO control",[6],4.34%
same,"parasite growth remaining, % of DMSO control (lower = more inhibition)",[7],5.98%
COc1cc(Nc2ncc(F)c(Nc3ccc4c(n3)NC(=O)C(C)(C)O4)n2)cc(OC)c1OC,outcome,[2],inactive
same,max response,[13],23.2% (inactive)
same,remaining parasite growth % (stronger effect = lower value),[3],83%
same,"activity, percent of control",[4],89.1%
same,"remaining proliferation (% of control), lower = more inhibition",[5],58.2%
same,"parasite growth, % of DMSO control",[6],5.27%
same,"parasite growth remaining, % of DMSO control (lower = more inhibition)",[7],7%
COc1ncc(-c2ccc3nccc(-c4ccnnc4)c3c2)cc1NS(=O)(=O)c1ccc(F)cc1F,outcome,[2],inactive
same,Potency,[13],0.935 µM (active)
same,remaining parasite growth % (stronger effect = lower value),[3],-1.12%
same,"activity, percent of control",[4],-0.177%
same,"remaining proliferation (% of control), lower = more inhibition",[5],-1.02%
same,"parasite growth, % of DMSO control",[6],4.65%
same,"parasite growth remaining, % of DMSO control (lower = more inhibition)",[7],7.55%
NCCS,outcome,[8],inactive
same,outcome,[9],inactive
same,Potency,[10],inactive
same,Potency,[11],inactive
same,outcome,[12],inactive
same,max response,[13],-3.42% (inactive) and 10.4% (inactive) and 19.2% (inactive)
CO[C@@H](C(=O)N1Cc2[nH]nc(NC(=O)c3ccc(N4CCN(C)CC4)cc3)c2C1)c1ccccc1,outcome,[2],inactive
same,remaining parasite growth % (stronger effect = lower value),[3],5.46%
same,"activity, percent of control",[4],24.6%
same,"remaining proliferation (% of control), lower = more inhibition",[5],7.25%
same,"parasite growth, % of DMSO control",[6],6.06%
same,"parasite growth remaining, % of DMSO control (lower = more inhibition)",[7],12.3%
NC(CO)(CO)CCc1ccc(Sc2cccc(OCc3ccccc3)c2)cc1Cl,outcome,[2],inactive
same,remaining parasite growth % (stronger effect = lower value),[3],-0.423%
same,"activity, percent of control",[4],1.55%
same,"remaining proliferation (% of control), lower = more inhibition",[5],-1.39%
same,"parasite growth, % of DMSO control",[6],4.87%
same,"parasite growth remaining, % of DMSO control (lower = more inhibition)",[7],8.96%
O=C(O)CCC1CCC(c2cc(F)ccc2F)(S(=O)(=O)c2ccc(Cl)cc2)CC1 (stereo unspecified),Potency,[1],inactive
same,outcome,[2],inactive
same,max response,[13],-21% (inactive)
same,remaining parasite growth % (stronger effect = lower value),[3],23.3%
same,"activity, percent of control",[4],74.5%
same,"remaining proliferation (% of control), lower = more inhibition",[5],56.3%
same,"parasite growth remaining, % of DMSO control (lower = more inhibition)",[7],93.8%
CCOC(CN1C(=O)[C@](CC(=O)Nc2ccc(C)cc2)(NC(=O)Nc2ccc(C)cc2)c2ccccc21)OCC,Potency,[1],inactive
same,outcome,[2],inactive
same,remaining parasite growth % (stronger effect = lower value),[3],4.05%
same,"activity, percent of control",[4],23.7%
same,"remaining proliferation (% of control), lower = more inhibition",[5],10.1%
same,"parasite growth remaining, % of DMSO control (lower = more inhibition)",[7],38.2%
CN(C)C1CCN(C(=O)c2ccc(NC(=O)Nc3nc(N4CCOCC4)nc(N4CCOCC4)n3)cc2)CC1,outcome,[2],inactive
same,Potency,[13],23.5 µM (active)
same,remaining parasite growth % (stronger effect = lower value),[3],0.246%
same,"activity, percent of control",[4],2%
same,"remaining proliferation (% of control), lower = more inhibition",[5],2.09%
same,"parasite growth remaining, % of DMSO control (lower = more inhibition)",[7],7.83%
Cc1cccc(C)c1OCC(C)N (stereo unspecified),outcome,[8],inactive
same,outcome,[9],inactive
same,Potency,[10],inactive
same,Potency,[11],inactive
same,outcome,[12],inactive
same,max response,[13],9.33% (inactive) and -4.15% (inactive) and 13.1% (inactive)
